Bioassay records as filed in PubChem BioAssay.
ATG4B inh – ATG4B protease inhibitors, primary screen, biochemical, fluorescence, uHTS; 0.51% of 340,000 active; ATG4B cleavage of LC3-PLA2, NBD-HPC fluorescence, 1 h; inhibition, % at 8.33 µM; in the data active = inhibition above about 40%
Calb FLC – C. albicans growth inhibition with fluconazole, primary screen, CaCi-2 strain, Alamar Blue fluorescence. 0.57% of 300,000 active. growth inhibition, % (no concentration beside the values). C. albicans CaCi-2 (fluconazole-resistant clinical isolate) + fluconazole, 48 h;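 active = growth inhibition above about 58% in most replicates, limit read from the data, passing the limit was not always enough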;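 also: all wells also contain fluconazole at 8 µg/ml as a sub-toxic cotreatment; 0% = median of DMSO wells and 100% = median of geldanamycin control wells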
NadD block – inhibitors of S. aureus NadD, primary screen, biochemical, colorimetric, uHTS | Nicotinate-nucleotide adenylyltransferase NadD (Staphylococcus aureus N315) | purified NadD enzyme, colorimetric absorbance read-out | inhibition, % at 20 µM | 0.78% of 360,000 active; in the data active = inhibition above about 26%
FAS TE block – FAS thioesterase domain inhibitors, primary screen, biochemical, fluorescence intensity, uHTS; Fatty acid synthase (Homo sapiens), P49327; recombinant FAS-TE, OMFH fluorogenic substrate, fluorescence endpoint; inhibition, % at 15 µM; 0.67% of 360,000 active;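 active = compounds whose normalised, plate-corrected inhibition of enzyme fluorescence in the single-dose primary screen is 50% or more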;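 also: 0% = DMSO with enzyme and 100% = substrate without enzyme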
SUMO Mot1 rescue – yeast Mot1-301 growth rescue at high temperature, primary screen, SUMOylation pathway inhibitor project, S. cerevisiae, ATP luminescence, 38.5C. S. cerevisiae Mot1-301 growth rescue; percent above DMSO median, 100 means doubled. growth rescue, % at 18.8 µM. 1% of 320,000 active;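 active = every valid replicate shows activation above 250% relative to neutral control wells; inactive = the rest, any valid replicate at or below 250%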;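 also: OY570 slx delta 5 strain wells were the positive control but not used for scaling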
* hit, by the source's call; . = not tested or not shown. Compounds with a hit are over-represented: about 3.1% of the library has one in this group of screens.

SMILES	ATG4B inh	Calb FLC	NadD block	FAS TE block	SUMO Mot1 rescue
CCN1CCN(CCC(=O)Nc2ccccc2C)CC1	5	5	-1	-8	8
CSc1ncccc1C(=O)NCCc1ccc(S(N)(=O)=O)cc1	-5	-9	-3	-2	256
CCCCCCOC(=O)C[N+](C)(C)CCOC1CC2CCC1(C)C2(C)C (configuration not stated)	10	103*	-3	-3	-38
O=C(NCc1ccc(F)cc1)c1ccc(CS(=O)(=O)Cc2ccccc2F)o1	3	95*	2	-7	1
CCOC(=O)c1c(NC(=O)c2nn(CC)cc2Br)sc(C)c1C	-4	11	-3	27	14
CCSc1nnc(NC(=O)CN2C(=O)NC3(CCCC3)C2=O)s1	-5	.	4	-6	-1
Cc1c(C(=O)Nc2ccccc2)cnn1-c1ccccc1	-5	-14	-3	-2	38
COc1ccc(C(=O)Oc2c(CN3CCOCC3)cc(Cl)c3cccnc23)cc1	-6	88*	0	10	-16
CC(OC(=O)C1=Cc2ccccc2OC1)C(=O)NCC1CCCO1 (configuration not stated)	7	.	18	10	.
Oc1[nH]c2c(Cl)cc(Cl)cc2c1N=NC(=S)NCC1CCCO1 (configuration not stated)	-5	97*	21	19	152
NC(=O)c1sc2nc3c(c(-c4ccco4)c2c1N)CCCC3	13	16	0	-1	69
O=C(Nc1ccccc1F)c1ccc(C(=O)c2ccccc2)cc1	7	6	-5	8	4
CC1Oc2cc3oc4c(O)c(O)ccc4c(=O)c3c(O)c2C1(C)C (configuration not stated)	-3	97*	9	52*	-18
COc1ccc(-n2c(C)cc(-c3csc(N)n3)c2C)cc1	1	-4	33*	-118	-15
Cc1ccc(NC(=O)CSc2nn(-c3ccc(Cl)cc3)c(=S)s2)cc1S(=O)(=O)N(C)C	-5	-1	10	28	1
CC1CN(C(=S)NC(=O)c2cccc([N+](=O)[O-])c2)CC(C)O1 (configuration not stated)	-1	4	7	-1	-7
Cc1cccc(Nc2ncnc(N)n2)c1	-7	10	-3	-2	541*
Cc1cc(C)n(/N=C/c2c[nH]c3ccccc23)c(=O)c1C#N	-18	21	-3	-4	296*
O=C(OCC(=O)N1CCc2ccccc21)c1ccncc1	-5	.	1	-4	-1
Cc1cccc(NC(=O)CSc2nnc(C)c(=O)n2N)c1	-5	-40	-4	-8	461*
CCCCCNC(=O)c1cccc(S(=O)(=O)N2CC3(C)CC2CC(C)(C)C3)c1 (configuration not stated)	-3	2	-3	21	-18
Fc1ccc(/C=N/NC(=S)Nc2ccc(Cl)cc2Cl)cc1	9	0	0	0	124
Clc1ccc(CNC2CCCC2)c(Cl)c1	5	3	-2	-7	-7
O=C(Oc1c(Cl)cc(Cl)c2cccnc12)c1ccco1	3	101*	6	6	218
O=C(N/N=C/c1ccncc1)c1cc2ccccc2cc1O	-2	91*	-1	-2	9
CN(C)c1ccc(-c2nc3ccccn3c2/N=C/c2ccc(Br)cc2)cc1	-7	-10	2	15	14
COc1ccc(NC(=O)c2sc3ncnc(N4CCN(c5ccccn5)CC4)c3c2C)cc1Cl	21	-1	23	32	55
CCN1C(=O)C2CCCCN2c2ccc(C(=O)NCCOC)cc21 (configuration not stated)	-3	-1	2	-5	-3
